Reference: PubChem BioAssay AID720641 (ICCB-Longwood Screening Facility, Harvard Medical School, 2013)
Screen size: about 170,000 compounds; about 900 (0.53%) were called active.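 The calls were made as follows: active = relative growth at most 50% at the other temperature and 20+ points below 30 °C, or under 10% at both; inactive = the rest, inconclusive results apart.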 The list comes from a sample in which actives are over-represented; it also holds similar structures and randomly drawn compounds.

Assay: Staphylococcus aureus RN4220 growth blockers – two temperatures, LtaS inhibitor project, primary screen (AID 720641)
Conditions: S. aureus RN4220 growth, OD600, 20 h, 42 °C, stronger effect = lower value

Structure (SMILES)	relative growth	relative growth (measured here: growth at 30 °C) [%]
c1ccc(NC2CCCCC2)cc1	104% (inactive)	103
CC(=O)Oc1cccc2c1OC(C)(C)C2	117% (inactive)	99.9
O=C(Cn1cc(C(F)(F)F)cc(Cl)c1=O)Nc1ncccn1	94.1% (inactive)	94.7
Cc1onc(-c2ccccc2)c1C(=O)Nc1cccc(C(F)(F)F)c1	113% (inactive)	87.3
CN1CCN(c2nc(C34CC5CC(CC(C5)C3)C4)cs2)CC1	-0.89% (active)	-0.63
CSc1nnc(NC(=O)c2nc(S(=O)(=O)Cc3ccc(F)cc3)ncc2Cl)s1	93.7% (inactive)	90.3
COc1ccc(F)cc1C(O)CSCc1ccccc1 (stereo not given)	124% (inactive)	84.8
Cc1ccccc1-c1nc(CS(=O)(=O)CC(=O)NC(C)c2ccccc2)c(C)o1 (stereo not given)	101% (inactive)	105
O=C(OCCN1CCCCC1)c1cccc(COc2ccc3ccccc3c2)c1	102% (inactive)	83
COc1cc(/C=C/C(=O)OCC(N)=O)ccc1OCC#N	46.3% (active)	78.8
O=S(=O)(Cc1ccccc1)CC(O)COc1ccc(OC(F)(F)F)cc1 (stereo not given)	102% (inactive)	85
CC1=NN(c2ccccc2)C(=O)C1C=C1C(=O)N(C)C(=S)N(C)C1=O (stereo not given)	109% (inactive)	103
Cc1ccc(-c2cc(C(=O)Oc3ccccc3Cl)no2)cc1C	0.23% (active)	-0.03
CC(NC(=O)CN1CCc2sccc2C1c1cccs1)c1ccc2c(c1)OCCO2 (stereo not given)	116% (inactive)	98.8
O=C(/C=C/c1ccccc1)OCC(=O)N1CCc2ccccc21	134% (inactive)	88.3
Cc1cc(C)cc(NS(=O)(=O)c2ccc3c(c2)CC(=O)N3)c1	96.8% (inactive)	77
CC1CCCCN1S(=O)(=O)c1ccc(F)c(C(=O)Nc2ccccc2C(F)(F)F)c1 (stereo not given)	98.5% (inactive)	90
COc1ccc2c(c1)NC(c1ccccc1)c1cccn1-2 (stereo not given)	69.2% (inactive)	62.6
O=S(=O)(NCCC12CC3CC(CC(C3)C1)C2)c1cc(Cl)ccc1Cl	80.5% (inactive)	66.9
CC(C)Oc1ccc(C(=O)Nc2ccnn2C2CCCCC2)cc1	105% (inactive)	98.1
COCCNc1ncnc2c1sc1nc(N3CCOCC3)c3c(c12)CCC3	111% (inactive)	88.7
CCc1ccc2[nH]c(=O)c(CN(Cc3ccco3)C(=S)NCC(C)C)cc2c1	84% (inactive)	74.7
O=C(Cc1n[nH]c(=O)c2ccccc12)N/N=C/c1ccc(-c2ccc(Br)cc2)o1	95.6% (inactive)	86.9

Structure (SMILES)	relative growth	relative growth (measured here: growth at 30 °C) [%]
CCCCNC(=O)c1cc(-c2ccc(Cl)c(Cl)c2)on1	100% (inactive)	88
CCOC(=O)c1c(C)csc1NC(=O)CC(=O)C(F)(F)F	2.75% (active)	4.35
CCN1CCN(C(=O)N[C@@H](C(=O)N[C@@H]2C(=O)N3C(C(=O)O)=C(CSc4nnnn4C)CS[C@H]23)c2ccc(O)cc2)C(=O)C1=O	-0.62% (active)	-0.46
Oc1c(Cl)cc(Cl)cc1C1Nc2cc(C(F)(F)F)ccc2-n2cccc21 (stereo not given)	5.2% (active)	6.75
O=C(O)C1CCC(CNS(=O)(=O)c2ccc(Br)cc2)CC1 (stereo not given)	108% (inactive)	96.5
CCn1nc(C(=O)OCCCCN2C(=O)c3ccccc3C2=O)c2ccccc2c1=O	98.7% (inactive)	94.4
CC(=O)Nc1ccc2c(c1)CN(C1CCCCC1)CO2	90.6% (inactive)	87.6
CC1CC(C)CN(C(=O)C(C)n2sc3ccccc3c2=O)C1 (stereo not given)	120% (inactive)	95.8
Cn1c(NCc2ccccc2)nc2ccccc21	105% (inactive)	64.6
CS(=O)(=O)NCCNc1cc(-c2ccccc2)nc2ccccc12	99.5% (inactive)	72.5
Cc1ccc(S(=O)(=O)N(C)c2ccc(OCC(=O)N3CCN(c4ncccn4)CC3)cc2)cc1	105% (inactive)	95.7
CCOC(=O)CSc1ccccn1	94.9% (inactive)	101
CCCNc1ncnc2onc(-c3ccc(F)cc3)c12	90.2% (inactive)	91
CC(=O)Nc1ccc2nc3c(cc2c1)[nH]c1ccccc13	114% (inactive)	93.5
COC(=O)/C(C#N)=C(\NCc1ccc(Cl)cc1Cl)SC	99.2% (inactive)	99.3
Cc1ccccc1OCc1nc(C#N)c(NC(C)c2ccccc2)o1 (stereo not given)	82.4% (inactive)	79.9
Cc1ccccc1OCC(=O)Nc1cc(Sc2ccccn2)cc(S(=O)(=O)c2ccccc2)c1	103% (inactive)	88.5
C=CCn1c(SCC(=O)Nc2sc(C(=O)OC)c(C)c2C(=O)OC)nc2ccccc21	103% (inactive)	90.4
CSc1nsc(SCC(=O)N2CCCC2)n1	93.6% (inactive)	82.6
FC(F)(F)C1CCCN(c2nsc3ccccc23)C1 (stereo not given)	-0.41% (active)	-0.5
O=C1COc2ccc(C3=Nn4c(nnc4-c4ccncc4)SC3)cc2N1	97.9% (inactive)	85.9
N#Cc1ccc(OCC(=O)N=Nc2[nH]c(N)c3ccccc23)cc1	104% (inactive)	101
